# Data taken from PubChem BioAssay AID1347165 (National Center for Advancing Translational Sciences (NCATS), 2019).
# About 5,700 (2.6%) of roughly 220,000 compounds were called active. Where a call stands in place of a potency, no number is given. Not shown: some 18% with an inconclusive outcome. The call rests on the fitted dose curve; in most records, active means well fitted inhibition curve with a large enough effect; inconclusive means small, poorly fitted or top-dose-only effect; inactive means no such curve, though single readings can be large or run the other way. This excerpt belongs to a sample that is enriched for actives.
# Target: Lysine-specific demethylase 5B (Homo sapiens) (UniProt Q9UGL1)
# Sequence (Q9UGL1 whole entry, looked up): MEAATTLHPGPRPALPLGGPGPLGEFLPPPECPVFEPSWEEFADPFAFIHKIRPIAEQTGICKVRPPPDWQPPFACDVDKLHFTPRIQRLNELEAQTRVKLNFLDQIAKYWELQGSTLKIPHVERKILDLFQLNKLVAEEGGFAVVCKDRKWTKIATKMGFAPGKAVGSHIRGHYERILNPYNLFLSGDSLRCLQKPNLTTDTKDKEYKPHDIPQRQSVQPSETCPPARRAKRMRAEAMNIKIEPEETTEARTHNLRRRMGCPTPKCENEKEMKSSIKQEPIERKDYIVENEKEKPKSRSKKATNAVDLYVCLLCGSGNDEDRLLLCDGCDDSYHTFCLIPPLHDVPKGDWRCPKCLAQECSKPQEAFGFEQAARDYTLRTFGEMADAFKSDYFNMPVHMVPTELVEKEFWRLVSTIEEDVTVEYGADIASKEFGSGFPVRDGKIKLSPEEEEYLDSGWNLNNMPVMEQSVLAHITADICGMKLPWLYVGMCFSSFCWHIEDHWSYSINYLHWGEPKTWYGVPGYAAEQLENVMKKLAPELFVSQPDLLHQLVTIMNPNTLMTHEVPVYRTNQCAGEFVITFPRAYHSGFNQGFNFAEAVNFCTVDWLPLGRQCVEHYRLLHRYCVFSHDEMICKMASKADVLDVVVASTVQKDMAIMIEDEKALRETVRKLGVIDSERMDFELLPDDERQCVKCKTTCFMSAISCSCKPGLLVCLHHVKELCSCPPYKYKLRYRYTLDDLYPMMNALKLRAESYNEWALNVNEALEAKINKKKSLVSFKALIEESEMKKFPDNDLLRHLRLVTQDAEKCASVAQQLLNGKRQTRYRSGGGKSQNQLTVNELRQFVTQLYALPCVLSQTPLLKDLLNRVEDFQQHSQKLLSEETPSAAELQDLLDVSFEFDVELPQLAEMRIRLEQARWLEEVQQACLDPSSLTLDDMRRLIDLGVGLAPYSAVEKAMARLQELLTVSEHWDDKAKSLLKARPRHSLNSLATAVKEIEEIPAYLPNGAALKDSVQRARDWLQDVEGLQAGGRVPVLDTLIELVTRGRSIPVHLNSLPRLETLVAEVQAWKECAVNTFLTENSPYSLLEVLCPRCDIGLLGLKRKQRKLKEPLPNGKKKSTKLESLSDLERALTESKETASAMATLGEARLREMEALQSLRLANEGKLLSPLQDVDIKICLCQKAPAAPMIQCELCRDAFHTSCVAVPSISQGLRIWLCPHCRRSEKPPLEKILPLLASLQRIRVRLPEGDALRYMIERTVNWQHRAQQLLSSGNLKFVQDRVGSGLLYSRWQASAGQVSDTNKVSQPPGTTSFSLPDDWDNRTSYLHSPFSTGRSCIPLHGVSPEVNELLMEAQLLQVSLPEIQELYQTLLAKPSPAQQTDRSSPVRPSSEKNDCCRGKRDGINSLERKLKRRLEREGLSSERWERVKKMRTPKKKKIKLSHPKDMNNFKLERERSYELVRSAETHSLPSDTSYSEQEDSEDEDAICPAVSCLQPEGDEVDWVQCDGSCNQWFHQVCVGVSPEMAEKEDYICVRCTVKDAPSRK
# Assay: Primary screen for KDM5B Histone Demethylases FDH-coupled qHTS; further: nearly all actives have a fitted effect of over 70% in size
# Conditions: FDH-coupled NADH fluorescence (FDH is formaldehyde dehydrogenase); series mostly up to 57.7 µM
# Method in brief: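 Inhibition is measured as reduced NADH fluorescence generation from FDH coupling to formaldehyde release. Truncated KDM5BΔAP at 200 nM final acts on H3K4me3 peptide (12.5 µM in substrate mix) in pH 7.5 HEPES buffer with Tween-20, 30 min, room temperature.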
# Potency means the concentration at half of the fitted maximal effect.
row,SMILES,Potency
1,Cc1ccc2nc(C3CCCN(Cc4ccc(C#N)cc4)C3)[nH]c(=O)c2c1 (centres undefined),inactive
2,Cc1ccc2c(C)cc(SCC(=O)NC3CC3)nc2c1,inactive
3,S=C(NCCc1ccc(Cl)cc1)Nc1ccc(Oc2ccccc2)cc1,inactive
4,CN1CCN(c2oc(-c3ccccc3)nc2S(=O)(=O)c2ccc3c(c2)OCCO3)CC1,inactive
5,COCCN1Cc2nc(NCc3ccccc3)ccc2OCC1=O,35.5 µM (active)
6,COc1cccc(CNC(=O)Cn2c(N(C)Cc3ccccc3)nc(C)cc2=O)c1OC,inactive
7,COc1ccc(NC(=O)c2c(Cl)cccc2Cl)cc1,inactive
8,Cc1cc(=O)oc2c(C)c(OC(=O)CN3C(=O)NC4(CCCC4)C3=O)ccc12,inactive
9,CCOc1ccc(CC(=O)N2CCC(C3CCN(C(=O)NC)CC3)C2)cc1 (centres undefined),inactive
10,COc1cc(CNC(=O)Cc2ccc(OC)c(OC)c2)ccn1,inactive
11,FC(F)(F)c1cccc(-c2cc(C3=CCOCC3)c3cncn3c2)c1,35.5 µM (active)
12,O=C1NCCN(Cc2ccccc2)C1CC(=O)N1CCN(c2ccccc2)CC1 (centres undefined),20 µM (active)
13,Cc1ccccc1CN1CCC(N2CCCC(C(=O)NC3CC3)C2)CC1 (centres undefined),inactive
14,O=C(CSc1nccn1Cc1ccc(F)cc1)NCc1ccccc1,inactive
15,Cc1noc(-c2ccc(OC3CN(C(=O)c4ccco4)C3)cc2)n1,inactive
16,Cc1nc(Cc2nn3c(-c4cc(Cl)ccc4F)nnc3s2)cs1,inactive
17,O=C(NC1CCCCC1)N1CCCCCC1c1nc(-c2cccnc2)no1 (centres undefined),inactive
18,CC(C)n1nc(C(=O)Nc2ccc(Nc3ccccc3)cc2)c2ccccc2c1=O,inactive
19,COc1ccc(OC)c(NC(=O)c2nc3ccccc3nc2N2CCCC2)c1,inactive
20,CN(C)CCN(Cc1ccc(Cl)cc1)C(=O)c1ccncc1,inactive
21,Cc1ccc2[nH]c(=O)c(COC(=O)c3ccccn3)cc2c1,inactive
22,COc1ccc(-c2nc(CN3CCCC3c3nnc4ccccn34)co2)cc1 (centres undefined),inactive
23,Cc1cccnc1NC(=O)C1c2ccccc2C(=O)N(C2CCCC2)C12CCCC2 (centres undefined),15.8 µM (active)
24,Cc1ccc(Nc2n[nH]nc2C(=O)Nc2ccc(C)cc2Cl)cc1,inactive
25,O=C(NCCc1c[nH]c2ccc(Cl)cc12)c1ccccc1,inactive
26,Cc1ccc2c(C(=O)N3CCCC(C#N)C3)cc(-c3cnn(C(C)C)c3)nc2c1 (centres undefined),28.2 µM (active)
27,CN(C)CCNC(=O)c1nc2nc(-c3ccccc3)c(-c3cccc(F)c3)cc2n1C,inactive
28,O=C(CNc1nc(Cl)nc2nc[nH]c12)NC1CC1,inactive
29,Cn1ccc2cc(S(=O)(=O)N3CCC(C(=O)NCCN4CCCC4)CC3)ccc21,inactive
